From PubChem BioAssay
The list is not random: actives were taken first. Their share in the collection is about 1.1%.
p97 inhibitor = inhibitors of human p97 ATPase, primary screen, biochemical; inhibition, % at 8 µM; 220,000 compounds, 0.42% hits; recombinant p97 ATPase, Kinase-Glo ATP luminescence, 3 h; Transitional endoplasmic reticulum ATPase (Homo sapiens), P55072; in the data active means inhibition above about 15%;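 further: 0% = DMSO vehicle and 100% = wells lacking enzyme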
Target sequence (P55072 whole entry, looked up): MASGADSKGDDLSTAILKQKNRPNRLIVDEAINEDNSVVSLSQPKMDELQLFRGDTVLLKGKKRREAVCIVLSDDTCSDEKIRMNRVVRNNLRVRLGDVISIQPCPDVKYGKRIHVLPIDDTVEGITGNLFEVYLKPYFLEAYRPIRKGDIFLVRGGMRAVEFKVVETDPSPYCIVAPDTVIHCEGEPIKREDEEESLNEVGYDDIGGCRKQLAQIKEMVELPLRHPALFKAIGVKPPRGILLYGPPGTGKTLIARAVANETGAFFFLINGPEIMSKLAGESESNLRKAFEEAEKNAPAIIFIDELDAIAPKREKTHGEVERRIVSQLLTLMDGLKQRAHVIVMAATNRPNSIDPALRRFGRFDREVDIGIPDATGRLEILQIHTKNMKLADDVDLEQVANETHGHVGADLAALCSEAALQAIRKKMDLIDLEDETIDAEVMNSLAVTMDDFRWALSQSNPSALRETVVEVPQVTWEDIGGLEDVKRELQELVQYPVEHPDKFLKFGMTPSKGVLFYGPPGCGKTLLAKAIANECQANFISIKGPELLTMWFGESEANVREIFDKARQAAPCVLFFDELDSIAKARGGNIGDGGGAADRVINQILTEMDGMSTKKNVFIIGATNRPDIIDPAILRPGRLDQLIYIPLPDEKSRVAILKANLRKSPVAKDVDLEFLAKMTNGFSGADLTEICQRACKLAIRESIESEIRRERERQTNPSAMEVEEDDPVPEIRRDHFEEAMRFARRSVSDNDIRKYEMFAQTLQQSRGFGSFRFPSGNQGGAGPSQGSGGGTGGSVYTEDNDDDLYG
S1P4 antagonist = S1P4 receptor antagonists, primary screen, cell-based | Sphingosine 1-phosphate receptor 4 (Homo sapiens), O95977 | S1P4-expressing cells, antagonist mode, reporter read-out | inhibition, % at 4.98 µM | 220,000 compounds, 0.26% hits | AID 1510, 2009; in the data active means inhibition above about 29%;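 further: 0% = wells stimulated with agonist and 100% = vehicle wells without agonist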
DTT redox prof = compounds producing H2O2 with reducing agent – biochemical, NIH compound library profiling, artefact control for MLSCN library redox annotation, primary screen; DTT-dependent redox cycling H2O2, phenol red/HRP absorbance; 100% = 100 µM peroxide control, 0% = buffer; activation, % at 10 µM; 200,000 compounds, 0.03% hits;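 active means activation of at least 50% relative to the plate's high and low controls in the primary single-dose screen; inactive means activation below 50%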;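 further: compound incubated with DTT at 0.8 mM final as the reducing agent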
SUMO HTRF inh = inhibitors of in vitro SUMOylation cascade, primary screen, biochemical, HTRF, uHTS | SUMO-conjugating enzyme UBC9 (Homo sapiens), P63279 | HTRF SUMOylation assay, SAE1/SAE2 + UBC9 | inhibition, % at 35 µM | 290,000 compounds, 0.36% hits; in the data active means inhibition above about 50%, passing the limit was not always enough; inconclusive means no clear call, values can overlap the other calls
S1P3 antagonist = S1P3 receptor antagonists, primary screen, cell-based; Sphingosine 1-phosphate receptor 3 (Homo sapiens), Q99500; CHO S1P3 NFAT-BLA reporter, FRET fluorescence, antagonist mode; inhibition, % at 4.98 µM; 170,000 compounds, 0.27% hits; AID 485, 2006;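 active means inhibition above the plate cutoff, the mean inhibition of test wells on that plate plus 3 SD, cut at about 28% in these data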;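 further: cells challenged with S1P at its EC80 of 0.8 µM; blue over green emission ratio from cleaved BLA substrate after 4 h stimulation; 0% = S1P-stimulated wells and 100% = unstimulated DMSO-only wells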
S1P4 ag = S1P4 receptor agonists, primary screen, cell-based | S1P4-expressing cell line, agonist reporter assay | activation, % at 4.98 µM | Sphingosine 1-phosphate receptor 4 (Homo sapiens), O95977 | 220,000 compounds, 0.35% hits; in the data active means activation above about 11%;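 further: 0% = DMSO vehicle and 100% = reference agonist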
S1P4 antag cf = S1P4 receptor antagonists, human, confirmation, cell-based | shares compounds with S1P4 antagonist | S1P4-expressing cell line, antagonist mode, reporter read-out | inhibition, % at 4.98 µM | 520 compounds, 71% hits; in the data active means inhibition above about 30%
S1P1 antagonist = S1P1 receptor antagonists, human, counter-screen for S1P4 antagonist project, cell-based; shares compounds with S1P4 antagonist; cell-based S1P1 antagonist counterscreen, inhibition; inhibition, % at 4.98 µM; 520 compounds, 37% hits; AID 1564, 2009; in the data active means inhibition above about 40%;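 further: receptor stimulated with S1P near its EC80; 0% = agonist stimulated wells and 100% = vehicle only wells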
The depositor's hits bear a star; ? = inconclusive; . = not tested or not shown.

SMILES | p97 inhibitor | S1P4 antagonist | DTT redox prof | SUMO HTRF inh | S1P3 antagonist | S1P4 ag | S1P4 antag cf | S1P1 antagonist
CC(C)(C)C(=O)NCCN1CCN(C(=O)C(C)(C)C)CC1 | -1.5 | -18.1 | 0.6 | -2.8 | . | 0.2 | . | .
Cc1cc(C)n(-c2cc(N3CCN(S(=O)(=O)c4ccc(Cl)cc4)CC3)ccc2[N+](=O)[O-])n1 | -0.2 | 60.1* | 0.0 | -1.0 | -3.3 | -0.7 | 13.6 | 25.9
COc1ccc(N=Nc2n(C)c3ccccc3[n+]2C)cc1 | -71.3 | 30.4* | . | 9.1 | -44.5 | -1.4 | -0.4 | 35.3
CCCn1cc(S(=O)(=O)c2ccccc2)c(=O)c2cc(F)c(N3CCN(C)CC3)cc21 | . | . | . | 5.4 | . | . | . | .
O=C(O)/C=C/c1ccc([N+](=O)[O-])o1 | 4.7 | -1.0 | -1.6 | 6.7 | -18.9 | 1.2 | . | .
O=C(CCCn1cnc([N+](=O)[O-])n1)Nc1cccc2ccccc12 | 6.9 | 111.7* | -0.3 | -0.9 | -10.9 | 0.1 | 0.5 | 16.7
COc1ccc(N)c2c1C(=O)c1ccccc1C2=O | -1.1 | -10.4 | 0.1 | -69.3 | 12.5 | 1.7 | . | .
CN1/C(=C/C(=O)c2nc(S(C)(=O)=O)ncc2Cl)C(C)(C)c2ccccc21 | 2.2 | 65.5* | 0.3 | -5.6 | -5.9 | -6.8 | 111.3* | -1.9
O=C(CN1C(=O)COc2ccc(Cl)cc21)Nc1ccccn1 | . | . | . | 17.7 | . | . | . | .
CCC(CO)N=CC1=C(O)CC(c2ccccc2)CC1=O (configuration not stated) | . | . | . | 16.2 | . | . | . | .
O=C(Nc1cccc(-c2nc3ccccc3s2)c1)c1cc(-n2cnnc2)ccc1Cl | 2.4 | 30.8* | -4.0 | 12.4 | . | 1.2 | 15.6 | 4.0
O=C(Nc1ccccc1)c1nnsc1S(=O)c1ccc(Cl)cc1 (configuration not stated) | 6.2 | 49.5* | 2.2 | 21.7 | . | -3.2 | 111.1* | 6.3
COc1cccc2cc(C(=O)NCC3CCCO3)c(=O)oc12 (configuration not stated) | 1.6 | -10.4 | 0.1 | 21.3 | . | -1.9 | . | .
Cc1cc(C)c(C#N)c(N2CCOCC2)n1 | 4.6 | -0.9 | 0.7 | 3.4 | . | 1.9 | . | .
O=C(Nc1ccccc1C(=O)Nc1nnc(C(F)(F)F)s1)c1ccccc1Cl | 5.3 | -10.3 | . | 18.5 | -0.1 | -0.2 | . | .
O=c1/c(=C/c2ccc([N+](=O)[O-])cc2)sc2n1CCCN=2 | 0.8 | 34.0* | -7.5 | -12.8 | . | -0.3 | 21.9 | 31.0
CCOc1ccccc1NC(=O)NCc1ccco1 | 4.8 | -30.1 | . | 21.7 | 10.3 | -1.2 | . | .
S=c1[nH]nc(-c2cc(-c3ccccc3)n[nH]2)n1/N=C/C(Br)=C/c1ccccc1 | 2.9 | 34.8* | . | 47.6 | -3.7 | -0.2 | 66.2* | 24.2
O=S1(=O)C=C(Sc2nc3ccccc3s2)c2ccccc21 | 7.0 | 54.8* | -2.6 | 16.9 | 6.3 | 0.6 | 113.3* | 58.9*
Cc1cc(C)c2cc(C)c(SCC(=O)NCc3ccco3)nc2c1 | -5.1 | -4.9 | -1.5 | 10.7 | -7.9 | 0.6 | . | .
COc1ccc(CC2CC(=O)N(c3ccc(C)cc3)C2=O)cc1 (configuration not stated) | . | . | . | 6.3 | . | . | . | .
O=C(Nc1cccc(F)c1)c1cc(S(=O)(=O)N2CCOCC2)cs1 | 10.7 | -13.5 | -0.5 | 26.5 | -10.5 | 0.4 | . | .
CCOc1ccc(CN2CCN(CC(O)Cn3c4ccccc4c4ccccc43)CC2)cc1 (configuration not stated) | -6.7 | 42.3* | 0.2 | -37.8 | -0.2 | -0.5 | 71.0* | 82.9*
Nc1ccc2c(C(F)(F)F)cc(=O)oc2c1 | -3.2 | 46.3* | 0.8 | ? | 5.3 | 0.2 | 45.3* | 35.3
CCOC(=O)CNC(=O)N(CCOC)CC1CCCN(C2Cc3ccccc3C2)C1 (configuration not stated) | . | . | . | 11.2 | . | . | . | .
SMILES | p97 inhibitor | S1P4 antagonist | DTT redox prof | SUMO HTRF inh | S1P3 antagonist | S1P4 ag | S1P4 antag cf | S1P1 antagonist
Cc1ccc(NN2C(=O)C=C(c3ccc(Cl)cc3)C2=O)cc1 | 5.4 | 31.2* | 0.2 | -14.0 | . | -2.6 | 91.8* | 21.3
COc1ccc(OC)c2c1C(=O)C(Cl)=C(Cl)C2=O | 12.6 | 55.6* | . | 24.0 | 31.2* | 0.6 | 107.2* | 73.8*
OC1(c2ccc(Br)cc2)CN(c2ccccc2)C2=[N+]1CCS2 (configuration not stated) | 2.4 | 30.4* | 0.1 | -9.8 | -4.5 | 0.2 | 8.5 | 1.9
Cn1c(-c2c(N)n(CCCc3ccccc3)c3nc4ccccc4nc23)nc2ccccc21 | 3.4 | 37.0* | 2.2 | 17.7 | . | 1.4 | 83.4* | 105.9*
O=C(C=C=Nc1ccccc1)C(=O)N=C=Cc1ccccc1 | 11.5 | 41.6* | . | 42.6 | 11.2 | -0.4 | 106.4* | 23.9
O=C(O)c1cccc(-n2cccc2/C=C2/NC(=O)N(c3cccc(Cl)c3)C2=O)c1 | 9.8 | -9.0 | . | 15.8 | 6.0 | 0.6 | . | .
CS(=O)(=O)c1ncc(Cl)c(C(=O)Nc2ccc(N3CCOCC3)cc2)n1 | 1.6 | 30.9* | -1.8 | -7.5 | 7.8 | -2.9 | 98.4* | 80.8*
Cc1oc2cc(OC(C)C(=O)O)ccc2c(=O)c1Oc1ccccc1 (configuration not stated) | 2.5 | -2.8 | 0.1 | 15.2 | -1.3 | -1.7 | . | .
O=C(CSc1nnc(-c2ccco2)c(-c2ccco2)n1)c1ccccc1 | 9.7 | -17.6 | 0.4 | 86.8 | -26.3 | 1.4 | . | .
COc1ccc(C(=O)C(CN2CCOCC2)c2ccccc2)cc1F (configuration not stated) | 1.7 | 33.1* | -1.1 | -16.5 | 2.5 | -4.8 | 45.5* | 6.7
COCCOC(=O)C1=C(C)N=C2SCCC(=O)N2C1c1ccc(OC(=O)c2ccco2)cc1 (configuration not stated) | -4.3 | 35.1* | -0.4 | 6.0 | . | 0.6 | 54.3* | 52.3*
Cc1onc(-c2ccccc2)c1C(=O)Nc1nnc(-c2ccncc2)s1 | 4.1 | 51.4* | 0.7 | 8.3 | 6.3 | -2.6 | 63.0* | 5.1
NC(=O)Cc1ncc(C(F)(F)F)cc1Cl | 1.9 | -11.7 | 1.1 | 13.8 | 3.2 | -0.6 | . | .
CCOC(=O)CNC(=S)N(CCCN1CCN(C)CC1)Cc1cccs1 | . | . | . | -1.5 | . | . | . | .
CCC(=O)c1ccccc1OCCCCn1cncn1 | . | . | . | 25.0 | . | . | . | .
O=C(CSCCO)Nc1cccc(C(F)(F)F)c1 | 1.6 | 35.6* | -0.8 | 23.7 | 1.3 | 0.9 | 4.4 | 2.8
O=C(Cc1ccccc1)NNS(=O)(=O)c1ccccc1[N+](=O)[O-] | . | . | . | -15.4 | . | . | . | .
